Source: PubChem BioAssay
This is a sample that favours compounds with a hit; in the whole collection about 2.3% have one here.
Tau fluor counter – counter-screen for tau fibril formation inhibitors. tau K18 P301L Alexa594 fluorescence, heparin fibrillization. Potency, µM (top dose mostly 57.7 µM), without a hit: at the highest dose activity change, negative = decrease. hit rate 0.93% among 280,000. AID 1463; also: potency is read from the fitted curve at half-maximal effect; nearly all actives have a fitted effect of over 55% in size
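Human tau K18 P301L (15 uM unlabeled, 0.24 uM Alexa 594-labeled) in 100 mM sodium acetate pH 7 with 20 uM heparin, 6 hr at 37 C. ThT 30 uM added, 1 hr ambient; Alexa 594 FP and total fluorescence read at 555/632 nm.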
Tau ThT inhib – tau fibrillization inhibition (ThT binding). P10636. recombinant tau K18 P301L (four-repeat tau fragment), heparin-induced fibrillization, ThT fluorescence. Potency, µM (top dose mostly 57.4 µM), for the others: at the highest dose activity, negative = inhibition, usual class: inhibitors. hit rate 2.1% among 270,000. AID 1460; also: potency is read from the fitted curve at half-maximal effect; nearly all actives have a fitted effect of over 55% in size
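Heparin-induced (20 uM) aggregation of recombinant human K18 P301L tau, 15 uM unlabeled with 0.24 uM labeled, pH 7 acetate buffer, 6 hr at 37 C with compound. Fibrils quantified by 30 uM ThT fluorescence after 1 hr ambient incubation.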
Coupling enz – coupling enzyme interference in Giardia aldolase counter-screen; coupling enzyme system counterscreen, AmpLite Red fluorescence; activity change, negative = inhibition, % at 58.2 µM, hits read low; hit rate 0.67% among 290,000; AID 2472; in the data active = activity change below about -30%
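Fluorescence at 525 nm excitation and 598 nm emission measured inhibition of the coupled detection system without aldolase. Compounds (at 57.5 uM final) were preincubated 10 min at room temperature with coupling enzyme reagent before a 20 min substrate/AmpLite Red step.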
USP1 inh – USP1/UAF1 (human) deubiquitinase inhibition; recombinant USP1/UAF1, Ub-Rhodamine cleavage fluorescence; Potency, µM (top dose mostly 57.1 µM), for inactives: at the highest dose activity change, negative = inhibition, actives largely listed as inhibitors; hit rate 0.23% among 390,000; AID 743255; also: potency is read from the fitted curve at half-maximal effect; nearly all actives have a fitted effect of over 60% in size
Target sequence (O94782 whole entry, looked up): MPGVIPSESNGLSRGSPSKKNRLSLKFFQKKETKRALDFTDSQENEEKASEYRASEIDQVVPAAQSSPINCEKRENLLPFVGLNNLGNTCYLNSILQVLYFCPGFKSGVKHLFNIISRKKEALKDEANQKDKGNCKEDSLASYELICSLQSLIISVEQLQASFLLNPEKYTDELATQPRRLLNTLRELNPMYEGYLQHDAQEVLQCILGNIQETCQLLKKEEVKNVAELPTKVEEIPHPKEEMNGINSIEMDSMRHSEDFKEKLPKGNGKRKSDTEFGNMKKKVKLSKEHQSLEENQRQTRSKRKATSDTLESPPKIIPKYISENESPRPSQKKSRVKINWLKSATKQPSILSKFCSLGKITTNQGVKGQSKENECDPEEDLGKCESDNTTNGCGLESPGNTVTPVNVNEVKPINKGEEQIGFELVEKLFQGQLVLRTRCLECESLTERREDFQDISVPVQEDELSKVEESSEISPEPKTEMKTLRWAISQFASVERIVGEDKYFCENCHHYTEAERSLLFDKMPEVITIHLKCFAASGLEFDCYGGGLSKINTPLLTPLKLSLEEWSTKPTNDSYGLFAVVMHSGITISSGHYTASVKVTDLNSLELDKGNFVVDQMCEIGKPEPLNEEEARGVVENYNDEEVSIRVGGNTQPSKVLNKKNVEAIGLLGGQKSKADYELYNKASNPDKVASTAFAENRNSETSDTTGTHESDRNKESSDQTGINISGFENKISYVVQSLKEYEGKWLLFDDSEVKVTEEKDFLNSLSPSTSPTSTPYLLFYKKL
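1 nM enzyme complex + cpd, 15 min RT; start with Ub-Rho 150nM final; kinetic fluorescence ex 480/em 540, 6 reads q60 s. Buffer 50mM HEPES pH 7.8, 0.5mM EDTA, 0.1 mg/ml BSA, 1mM TCEP, 0.01% Tween-20.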
Tau FP inhib – blocks human tau fibril formation measured by polarization; AID 1468; K18 P301L tau heparin fibrillization, Alexa594 FP, 6 h; Potency, µM (series often up to 57.7 µM), inactives show top-dose activity, negative = inhibition, hits mostly inhibitors; hit rate 0.39% among 280,000; also: potency is read from the fitted curve at half-maximal effect; nearly all actives have a fitted effect of over 55% in size
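Recombinant K18 P301L […], labeled with Alexa 594 at 0.24 uM over 15 uM unlabeled; heparin inducer 20 uM final; 37 C, 6 hr; FP endpoint.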
* = called active by the depositor; ? = inconclusive; · = no result given; ! = not confirmed by another sample; [ ] = remark or other dose. Unless noted, calls follow the shape of the dose curve; as a rule, active = well fitted curve in the direction sought with a large enough effect; inconclusive = small, poorly fitted or top-dose-only effect, or another doubt; inactive = no such curve, though single readings can be large; an effect the other way counts as inactive or inconclusive. % is scaled to controls: 0 for no effect and ±100 for the full control effect.

SMILES	Tau fluor counter	Tau ThT inhib	Coupling enz	USP1 inh	Tau FP inhib
CCOC(=O)Cc1csc(NC(=O)c2sc3nc4ccc(C)cc4cc3c2N)n1	-16%	3.2µM*	1	-6%	9%
Cc1ccc(/C=c2/sc3nnc(-c4ccccc4Cl)n3c2=O)o1	-20%	?	-9	-6%	2%
O=C(Nc1ccc(N2CCN(c3ccc(O)cc3)CC2)cc1)Oc1ccccc1	7.9µM*[quencher]	5µM*	-1	-14%	-5%
COc1ccc2cc3cc(C(=O)NCc4ccco4)oc3nc2c1	-12%	-14%	2	-14%	-3%
CCOc1cc(CNc2ccc3cn[nH]c3c2)ccc1OC	?	?	-55*	?	4%
Clc1ccc(-c2cn3nc4c(nc3n2)CCCC4)cc1	-17%	?	-10	?	-9%
Cc1c(Cl)cccc1NC(=O)C1CCN(c2nc3ccccc3[nH]2)CC1	-3%	-13%	·	?	11%
CSc1ccc(C(=O)C2CCCN(C(=O)c3ccc4c(c3)no[n+]4[O-])C2)cc1 (configuration not stated)	?	28µM*	-1	-15%	?
O=C(NCCCc1ccc(F)cc1)C1CCC(=O)N(CC2CCCCC2)C1 (configuration not stated)	·	·	·	-4%	·
O=C(Nc1nc2c(F)cc(F)cc2s1)c1ccco1	·	·	-3	3%	·
Cn1ncc(Cl)c1C(=O)N/N=C/c1ccccn1	4%	3%	-53*	-14%	-1%
COc1ccc(-c2[nH]c(-c3ccc(F)cc3)nc2SCC(=O)Nc2ccc(OC)c(OC)c2)cc1	14µM*[quencher]	?	·	-13%	14%
Cc1c(-c2cccc(NC(=O)Nc3ccc(Cl)cc3)c2)nc2ncccn12	10µM*[quencher]	13%	·	-11%	20µM*
COc1ccc2c(c1)[C@H]1[C@H](CO2)[C@H](c2ccccc2)[C@]2(C)C(=O)N(CC3CCCO3)CC(=O)N12 (some centres not stated)	·	·	·	-25%	·
COc1ccc([C@]23Cc4cc(OC)c(OC)cc4C(O2)c2c(cc(C)n(Cc4ccccc4)c2=O)O3)cc1	·	·	-1	·	·
Cc1ccc2scc(N3CCN(c4ccc(F)cc4)CC3)c(=O)c2c1	-22%	8.9µM*	·	-14%	-6%
CC(=O)Nc1ccc(-c2csc(Nc3cccc(C)n3)n2)cc1	20µM*[quencher]	?	-2	-22%	8%
Nc1cccc(Nc2nc(OC(C(F)(F)F)C(F)(F)F)nc(OC(C(F)(F)F)C(F)(F)F)n2)c1	14µM*[quencher]	4%	-19	?	12%
Cc1ccc(NC(=O)Cn2sc3nc(C)cc(C)c3c2=O)c(Cl)c1	-9%	28µM*	1	-3%	?
COc1ccc(-c2cc(-c3ccccc3O)[nH]n2)cc1OC	?	?	2	-13%	?
COc1ccc(-c2nc3c(C#N)c[nH]n3c2NC2CCCCC2)c(OC)c1	-4%	-1%	·	?	-2%
CCc1cc[n+](C2=C([O-])c3ccccc3C(=O)/C2=N\S(=O)(=O)c2cccs2)cc1	?	13µM*	-55*	18µM*	?
O=C(Nc1cccc(C(F)(F)F)c1)Nc1ccc(N2CCCC2)c(S(=O)(=O)Nc2ccccc2Cl)c1	2.5µM*[quencher]	?	-9	-20%	?
CCOc1ccc(CCNS(=O)(=O)c2c(C)nc3scc(C)n3c2=O)cc1OCC	-8%	-6%	-2	-3%	0%
N#C/C(=C/c1ccc(N2CCOCC2)o1)c1ccc(Br)cc1	?	14µM*	·	107%	?
SMILES	Tau fluor counter	Tau ThT inhib	Coupling enz	USP1 inh	Tau FP inhib
O=C(OCC(=O)c1c[nH]c2ccccc12)c1ccc([N+](=O)[O-])s1	-10%	-4%	0	-23%	-13%
CC1CC(C)CN(CC(O)COCc2ccccc2)C1 (configuration not stated)	·	·	1	-6%	·
Brc1ccc2[nH]ncc2c1	2%	2%	2	0%	5%
Brc1ccccc1C1CC(c2ccccc2)=Nc2ccccc2N1 (configuration not stated)	-13%	?	-19	?	3%
Oc1ccc2ccccc2c1C=NCc1cn2ccsc2n1	-26%	?	-35*	-7%	-17%
CCN(c1ccccc1)S(=O)(=O)c1ccc(Cl)c(NC(=O)COC(=O)c2ccc(O)cc2)c1	?	8%	3	-17%	?
COc1ccc(-c2c(O)c3cc(O)cc(O)c3oc2=O)cc1	·	·	1	·	·
Cc1ccc(/C=C/C(=O)Nc2ccc3nc(N4CCC(C)CC4)cc(C)c3c2)cc1	6.3µM*[quencher]	2.5µM*	·	-6%	0%
Cc1cccc(NC(=O)CC2Nc3cccc4cccc(c34)NC2=O)c1 (configuration not stated)	8.9µM*[quencher]	?	-25	?	1%
CCOC(=O)c1c(NC(=O)c2nc(S(C)(=O)=O)ncc2Cl)sc(C(C)=O)c1C	?	22µM*	·	-15%	?
Cc1ccc(-c2[nH]nc(N)c2N=Nc2cccc(Cl)c2C)cc1	6.3µM*[quencher]	13µM*	0	-26%	?
CCCN(C(=O)Cn1c(=O)oc2cc(Cl)ccc21)c1ccc(C(C)C)cc1	-29%	?	·	0%	-6%
O=[N+]([O-])c1ccc(N/N=C/c2cn(-c3ccccc3)nc2-c2ccccc2)cc1	7.9µM*[quencher]	7.9µM*	1	-8%	7%
COc1ccccc1N1CCN(C(c2cc3cc(C)ccc3[nH]c2=O)c2nnnn2C2CCCC2)CC1 (configuration not stated)	-1%	-6%	-15	-7%	-5%
COc1ccc(-c2nc(SCC(=O)Nc3ccc4c(c3)OCO4)c(-c3ccccc3)[nH]2)cc1	14µM*[quencher]	0%	·	-11%	?
CCn1c(C)c(C(C)=O)c(N2CCN(C(c3ccccc3)c3ccccc3)CC2)nc1=S	3%	4%	-4	-11%	5%
COC(=O)CCC(=O)OC1(C)C(=O)C2=CN(C(CO)CO)C(c3ccc(OC)cc3)=CC2=C(Br)C1=O (configuration not stated)	-21%[11.6 µM]	4µM*	-48*!	·	?
CCCCN(C(=O)c1cccs1)c1c(N)n(Cc2ccccc2)c(=O)[nH]c1=O	·	·	·	-20%	·
CC(=O)Nc1ccc(C2NC(C(=O)O)CCC2C)cc1 (configuration not stated)	-7%[11.6 µM]	-4%[11.5 µM]	-3	·	-3%[11.6 µM]
CCN(CC)S(=O)(=O)c1cccc(NC(=O)Nc2cccc(C(F)(F)F)c2)c1	?	-14%	-3	-24%	7.9µM*
COc1ccc(Oc2ncc3nc(C)c(=O)n(Cc4cccc(OC)c4)c3n2)cc1	·	·	-3	·	·
COc1c(C)cccc1C(=O)NC(=S)Nc1cccc2nsnc12	-27%	25µM*	-9	-20%	?
CCOC(=O)c1sc2cc([N+](=O)[O-])cc(SCCO)c2c1N	-26%	2.2µM*	1	-22%	4%
